# Source: PubChem BioAssay (EPA / NIEHS)
# Records with an inconclusive call do not appear. Activity calls are given as the source filed them. Rule for the calls: active = hit-call score of the fitted dose curve at least 0.9, where 1 is the maximum; inconclusive = response in the unintended direction; inactive = score below 0.9.
# Target: human Vitamin D Receptor (VDR), VDR (gene 7421) (UniProt P11473)
# Assay: ATG_VDR_TRANS: Attagene TRANS-FACTORIAL HepG2 Assay for human Vitamin D Receptor (VDR) (AID 2283022)
# Method in brief: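 Steps: transfect HepG2 with GAL4-UAS-driven reporter constructs; dose compounds 24 h; isolate RNA, reverse-transcribe, PCR-amplify with 6-FAM-labelled primer extension and HpaI digestion; quantify fragments by capillary electrophoresis relative to DMSO.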
# human Vitamin D Receptor (VDR), VDR (gene 7421), sequence (P11473 whole entry, looked up): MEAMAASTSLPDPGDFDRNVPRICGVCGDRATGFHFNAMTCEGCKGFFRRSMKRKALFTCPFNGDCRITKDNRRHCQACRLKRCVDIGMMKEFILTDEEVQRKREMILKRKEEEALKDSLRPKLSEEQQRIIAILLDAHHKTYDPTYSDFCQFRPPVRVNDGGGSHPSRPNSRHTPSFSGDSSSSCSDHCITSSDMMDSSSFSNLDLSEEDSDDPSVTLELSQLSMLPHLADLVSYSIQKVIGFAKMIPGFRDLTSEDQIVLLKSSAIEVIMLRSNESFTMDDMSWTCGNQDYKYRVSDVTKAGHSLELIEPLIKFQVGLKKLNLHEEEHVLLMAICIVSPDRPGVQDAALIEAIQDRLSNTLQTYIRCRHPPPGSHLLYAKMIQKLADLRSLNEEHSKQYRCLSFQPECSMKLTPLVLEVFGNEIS
row,SMILES,outcome
1,CCCCCCCC(=O)N(C)C,inactive
2,CC(C)N(c1ccccc1)C(C)C,inactive
3,CCCCC/C=C\C=C\C(=O)OCC,inactive
4,CC(=O)c1cccnc1,inactive
5,CC(CCO)CC(C)(C)C (stereo not given),inactive
6,CCc1cccc(O)c1,inactive
7,C/C=C(\C)C(=O)OC/C=C(\C)CCC=C(C)C,inactive
8,C=CC(C)CCCC(C)(C)O (stereo not given),inactive
9,NS(=O)(=O)c1cc(C(=O)O)c(NCc2ccco2)cc1Cl,inactive
10,CN(C)C,inactive
11,CC(C)(C)c1ccc(S)cc1,inactive
12,OCCCO,inactive
13,Brc1cc(Br)cc(Br)c1,inactive
14,CCCc1ccc(N)cc1,inactive
15,CC(=O)Oc1c(C)c(C)c2c(c1C)CC[C@@](C)(CCC[C@H](C)CCC[C@H](C)CCCC(C)C)O2,inactive
16,O=S(=O)(O)CCCN1CCOCC1,inactive
17,CC(=O)c1ccc(O)cc1,inactive
18,CC(=O)C1=C(C)[C@@H]2C[C@@]3(C1)[C@H](C)CC[C@H]3C2(C)C,inactive
19,[Cl][Dy]([Cl])[Cl],inactive
20,CCCCCCCCCCOC(=O)c1ccccc1C(=O)OCCCCCCCC,inactive
21,OCC=Cc1ccccc1,inactive
22,O=C(OCc1ccccc1)c1ccccc1O,inactive
23,CCCCN(CCCC)CCCCCCN(CCCC)CCCC,inactive
24,COc1ccc(OC)cc1,inactive
25,CCOC(=O)CC(C)C,inactive
26,CCCCCCCOC(C)=O,inactive
27,CC(=O)CCc1ccc(O)cc1,inactive
28,CCOC(=O)COC(=O)c1ccccc1C(=O)OCC,inactive
29,CC(C)=CC(=O)O,inactive
30,COC(=O)C(C)Oc1ccc(Oc2ncc(C(F)(F)F)cc2Cl)cc1 (stereo not given),inactive
